Reference: the supplement of paper PMC13380429

Test system: Vero E6 infected with SARS-CoV-2
Test: inhibition of SARS-CoV-2 cytopathic effect; higher = more antiviral protection, active = above 15
Conditions: 48 h

Measured: inhibition of SARS-CoV-2 cytopathic effect

Cc1cccc(Cc2c[nH]cn2)c1C [detomidine]
inactive: 1 nM -2.36% | 8.33 nM -0.01% | 100 nM 1.67% | 833.33 nM -2.3% | 10000 nM 2.25%

CNC(=O)c1ccc2c(c1)CCO[C@H]2CCN1CCN(c2ccc(C(N)=O)cc2)CC1
inactive: 1 nM 1.05% | 8.33 nM -0.55% | 100 nM 1.37% | 833.33 nM -1.27% | 10000 nM 3.34%

CC[C@H](C)[C@H](NC(=O)[C@H](Cc1ccc(O)cc1)NC(=O)[C@@H](NC(=O)[C@H](CCCNC(=N)N)NC(=O)[C@@H](N)CC(=O)O)C(C)C)C(=O)N[C@@H](Cc1c[nH]cn1)C(=O)N1CCC[C@H]1C(=O)O
inactive: 1 nM -1.39% | 8.33 nM 1.3% | 100 nM 0.18% | 833.33 nM -0.77% | 10000 nM 2.67%

c1ccc(C[C@H](c2ccccc2)N2CCCCC2)cc1 (racemic) [1-(1,2-diphenylethyl)piperidine-(+/-)]
inactive: 1 nM 0.78% | 8.33 nM 0.67% | 100 nM 0.96% | 833.33 nM 0.92% | 10000 nM 2.17%

CC(=O)Oc1ccccc1C(=O)O [aspirin]
inactive: 1 nM -5.74% | 8.33 nM -5.82% | 100 nM -7.3% | 833.33 nM -5.09% | 10000 nM -12.8%

CC(=O)OCC(=O)[C@@]1(O)CC[C@H]2[C@@H]3CCC4=CC(=O)C=C[C@]4(C)[C@@]3(Cl)[C@@H](Cl)C[C@@]21C [dichlorisone-acetate]
inactive: 1 nM -1.93% | 8.33 nM -2.25% | 100 nM -3.39% | 833.33 nM -2.97% | 10000 nM -2.91%
